# Results filed as inconclusive are left out. A call without a number means that no potency is given here. Calls of active or inactive are those of the source. Unless noted, calls follow the shape of the dose curve; as a rule, active = well fitted curve in the direction sought with a large enough effect; inconclusive = small, poorly fitted or top-dose-only effect, or another doubt; inactive = no such curve, though single readings can be large; an effect the other way counts as inactive or inconclusive.
# Key:
# [1] = Viability counterscreen for antagonist of constitutive androstane receptor (CAR) against the NCATS DSHEA and TCM libraries (AID 1794837);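 also: compound exposure lasted 24 h before viability reading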
# Method in brief: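 HepG2-CYP2B6-hCAR cells (2,500/well) were allowed to attach for 5 h, then exposed to compounds with 48 uM CITCO for 24 h at 37C. Viability was read by CellTiter-Fluor fluorescence after 1 h.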
# [2] = Viability counterscreen for agonist of constitutive androstane receptor (CAR) against the NCATS DSHEA and TCM libraries (AID 1794838)
# Method in brief: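 HepG2-CYP2B6-hCAR cells (2,500/well) attached 5 h, then got compounds plus 0.75 uM PK11195 final. After 24 h at 37C, viability read by CellTiter-Fluor fluorescence (Ex/Em 405/540 nm).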
# [3] = molecular target: Nuclear receptor subfamily 1 group I member 3 (Homo sapiens) (UniProt Q14994); assay: Primary qHTS for agonist of constitutive androstane receptor (CAR) against the NCATS DSHEA and TCM libraries (AID 1794839);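 also: HepG2 cells expressing human CAR with a CYP2B6 reporter plus PK11195 antagonist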
# Sequence of Nuclear receptor subfamily 1 group I member 3 (Homo sapiens) (Q14994 whole entry, looked up): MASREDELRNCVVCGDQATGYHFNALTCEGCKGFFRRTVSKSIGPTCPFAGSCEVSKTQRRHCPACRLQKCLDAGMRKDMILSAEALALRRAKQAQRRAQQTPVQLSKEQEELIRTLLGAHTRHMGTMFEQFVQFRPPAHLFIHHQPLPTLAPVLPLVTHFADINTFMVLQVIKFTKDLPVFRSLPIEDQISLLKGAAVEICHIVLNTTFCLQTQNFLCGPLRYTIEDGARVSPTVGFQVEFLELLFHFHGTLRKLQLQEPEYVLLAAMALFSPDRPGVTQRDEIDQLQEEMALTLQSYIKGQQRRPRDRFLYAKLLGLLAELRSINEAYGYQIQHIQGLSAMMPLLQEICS
# Method in brief: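 HepG2-CYP2B6-hCAR cells (2,500/well) were attached for 5 h, then treated for 24 h at 37 °C with compounds plus 0.75 µM PK11195. Luciferase luminescence (ONE-Glo) was read, with CellTiter-Fluor viability (Ex/Em 405/540 nm).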
# [4] = HepG2 viability counterscreen (readout 2: ATP content) against the NCATS DSHEA and TCM libraries (AID 1794840)
# Method in brief: (§1)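 HepG2 cells (1,000 cells/well) attached ~4 h, then treated ~24 h at 37C with substances. Protease activity read by GF-AFC (25 uM final, 30 min, Ex/Em 380/510 nm); ATP content then by CellTiter-Glo luminescence.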
# [5] = HepG2 viability counterscreen (readout 1: protease activity) against the NCATS DSHEA and TCM libraries (AID 1794841);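 also: cells exposed to compounds for about 24 h before the protease read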
# Method in brief: as §1
# [6] = molecular target: Cytochrome P450 2D6 (Homo sapiens) (UniProt P10635); assay: qHTS for inhibitors of CYP2D6 against the NCATS DSHEA and TCM libraries (AID 1919972)
# Sequence of Cytochrome P450 2D6 (Homo sapiens) (P10635 whole entry, looked up): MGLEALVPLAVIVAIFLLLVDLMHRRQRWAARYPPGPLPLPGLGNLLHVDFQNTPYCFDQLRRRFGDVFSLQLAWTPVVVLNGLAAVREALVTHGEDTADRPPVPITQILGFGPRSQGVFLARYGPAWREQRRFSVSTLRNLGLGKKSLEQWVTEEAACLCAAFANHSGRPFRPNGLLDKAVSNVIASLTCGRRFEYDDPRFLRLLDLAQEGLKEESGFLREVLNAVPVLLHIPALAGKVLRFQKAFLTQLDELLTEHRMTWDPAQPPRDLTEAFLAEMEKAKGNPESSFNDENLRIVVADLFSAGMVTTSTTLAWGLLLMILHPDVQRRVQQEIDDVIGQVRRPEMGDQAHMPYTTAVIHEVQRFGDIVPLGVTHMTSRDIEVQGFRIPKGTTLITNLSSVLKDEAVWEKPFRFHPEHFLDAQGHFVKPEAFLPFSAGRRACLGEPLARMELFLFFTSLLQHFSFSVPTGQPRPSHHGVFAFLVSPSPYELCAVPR
# Method in brief: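 Steps: enzyme plus luciferin substrate dispensed; test substances pinned; 15 min RT; 1x NADPH regenerating solution added, 30–45 min RT protected from light; detection reagent, 30 min RT; luminescence measured. Minus-enzyme wells as background.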
# [7] = molecular target: Cytochrome P450 2C9 (Homo sapiens) (UniProt P11712); assay: qHTS for inhibitors of CYP2C9 against the NCATS DSHEA and TCM libraries (AID 1919973); also: potency is read from the fitted curve at half-maximal effect
# Sequence of Cytochrome P450 2C9 (Homo sapiens) (P11712 whole entry, looked up): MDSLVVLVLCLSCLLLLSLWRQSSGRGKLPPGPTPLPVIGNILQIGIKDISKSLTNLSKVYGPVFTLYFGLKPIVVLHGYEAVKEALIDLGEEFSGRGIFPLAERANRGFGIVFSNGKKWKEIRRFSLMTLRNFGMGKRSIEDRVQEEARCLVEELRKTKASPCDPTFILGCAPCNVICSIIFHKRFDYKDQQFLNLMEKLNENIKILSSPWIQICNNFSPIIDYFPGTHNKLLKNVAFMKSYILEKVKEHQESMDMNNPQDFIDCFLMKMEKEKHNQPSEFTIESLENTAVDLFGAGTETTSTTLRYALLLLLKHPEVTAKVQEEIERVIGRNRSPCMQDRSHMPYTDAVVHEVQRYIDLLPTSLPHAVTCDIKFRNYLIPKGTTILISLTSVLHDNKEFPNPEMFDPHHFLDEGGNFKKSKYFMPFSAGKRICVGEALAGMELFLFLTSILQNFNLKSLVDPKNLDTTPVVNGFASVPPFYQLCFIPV
# Method in brief: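 Luminescent P450-Glo readout. Enzyme plus pro-luciferin substrate in manufacturer buffer (typically 100 mM KPO4); 15 min RT preincubation; 1x NADPH regenerating system, 30-45 min RT in the dark; detection reagent 30 min.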
# [8] = KB-3-1 P-gp reporter qHTS against the NCATS DSHEA and TCM libraries (AID 1919975)
# Method in brief: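 Parental KB-3-1 human cervical adenocarcinoma cells (500 cells/well, DMEM + 10% FBS) were treated with substances for ~72 h at 37C; viability was read by CellTiter-Glo luminescence.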
# [9] = molecular target: Cytochrome P450 1A2 (Homo sapiens) (UniProt P05177); assay: qHTS for inhibitors of CYPIA2 against the NCATS DSHEA and TCM libraries (AID 1919976);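 also: light from luciferin formed by CYP1A2 from a pro-luciferin substrate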
# Sequence of Cytochrome P450 1A2 (Homo sapiens) (P05177 whole entry, looked up): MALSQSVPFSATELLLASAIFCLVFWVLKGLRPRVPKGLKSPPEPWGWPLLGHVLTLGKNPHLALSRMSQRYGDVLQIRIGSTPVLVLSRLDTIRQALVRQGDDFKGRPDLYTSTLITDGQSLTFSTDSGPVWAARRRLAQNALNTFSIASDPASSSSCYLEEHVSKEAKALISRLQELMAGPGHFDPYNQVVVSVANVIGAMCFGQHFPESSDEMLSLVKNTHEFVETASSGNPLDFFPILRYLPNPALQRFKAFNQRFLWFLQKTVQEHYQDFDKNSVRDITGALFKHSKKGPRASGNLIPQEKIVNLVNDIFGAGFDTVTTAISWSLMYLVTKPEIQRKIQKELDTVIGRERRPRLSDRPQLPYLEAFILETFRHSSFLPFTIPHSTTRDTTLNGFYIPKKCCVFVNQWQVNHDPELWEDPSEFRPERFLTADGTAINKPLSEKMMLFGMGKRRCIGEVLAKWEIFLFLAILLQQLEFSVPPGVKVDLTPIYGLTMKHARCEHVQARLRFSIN
# Method in brief: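 Human CYP1A2 with its pro-luciferin substrate in supplier buffer (typically 100 mM KPO4) was pre-incubated with compounds 15 min at RT. Reaction was started with 1x NADPH regeneration solution and run 30-45 min at RT in the dark, then luminescence was read after P450-Glo detection reagent (30 min RT).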
# [10] = qHTS Counterscreen for compound interference against the NCATS DSHEA and TCM libraries (AID 1919978); conditions: firefly luciferase detection reagent interference, luminescence
# Method in brief: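 D-luciferin (1 uM final) or 100 mM potassium phosphate buffer alone was preincubated 15 min at RT with compounds (19.5 nM to 39.8 uM final). Luciferin detection reagent was then added and luminescence read after 30 min at RT.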
# [11] = Dual reporter qHTS for agonist of Pregnane X Receptor (hPXR) against the NCATS DSHEA and TCM libraries: Fluorescence readout (AID 1920058)
# Method in brief: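 hPXR-Luc HepG2 cells (2000/well) in phenol red-free medium with charcoal-stripped FBS attached for 5 h, then were exposed to compounds for about 24 h at 37 °C. Viability was read by CellTiter-Fluor fluorescence (Ex/Em 405/540 nm) after 1 h.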
# [12] = molecular target: Nuclear receptor subfamily 1 group I member 2 (Homo sapiens) (UniProt O75469); assay: Dual reporter qHTS for agonist of Pregnane X Receptor (hPXR) against the NCATS DSHEA and TCM libraries: Luminescence readout (AID 1920059)
# Sequence of Nuclear receptor subfamily 1 group I member 2 (Homo sapiens) (O75469 whole entry, looked up): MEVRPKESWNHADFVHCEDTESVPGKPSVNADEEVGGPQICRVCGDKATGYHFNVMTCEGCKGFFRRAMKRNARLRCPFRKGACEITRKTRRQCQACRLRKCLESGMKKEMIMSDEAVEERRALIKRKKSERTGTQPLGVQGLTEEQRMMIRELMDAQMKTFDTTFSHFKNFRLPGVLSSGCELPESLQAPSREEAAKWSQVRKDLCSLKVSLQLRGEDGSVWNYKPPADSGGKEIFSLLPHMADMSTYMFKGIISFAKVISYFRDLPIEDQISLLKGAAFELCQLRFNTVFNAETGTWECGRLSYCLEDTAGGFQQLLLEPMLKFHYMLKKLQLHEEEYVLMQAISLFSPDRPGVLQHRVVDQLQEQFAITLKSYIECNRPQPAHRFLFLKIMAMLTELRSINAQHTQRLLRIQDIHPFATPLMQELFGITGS
# Method in brief: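 Luminescent PXR reporter read (ONE-Glo) after a CellTiter-Fluor viability read, following 24 h, 37C treatment of HepG2 cells stably carrying hPXR-Luc.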
# [13] = molecular target: Nuclear receptor subfamily 1 group I member 2 (Homo sapiens) (UniProt O75469); assay: Dual reporter qHTS for antagonist of Pregnane X Receptor (hPXR) against the NCATS DSHEA and TCM libraries: Luminescence Readout (AID 1920060);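 also: HepG2 cells carrying hPXR luciferase reporter stimulated with rifampicin at 2 µM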
# Method in brief: (§2)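 HepG2 hPXR-Luc, 2000 cells/well, charcoal-stripped FBS medium; 5 h attach; RIF 2 uM final; 24 h 37C/5% CO2; CellTiter-Fluor 1 h, fluor 405/540; ONE-Glo 30 min RT, lum.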
# [14] = Dual reporter qHTS for antagonist of Pregnane X Receptor (hPXR) against the NCATS DSHEA and TCM libraries: Fluorescence Readout (AID 1920061)
# Method in brief: as §2
# [15] = qHTS drug screen for cell cycle checkpoint inhibitors in PARPi-resistant BRCA-mutant ovarian cancer cell lines. (AID 1963452; calls by dose curve; also: potency is read from the fitted curve at half-maximal effect); conditions: PEO1/OlaR viability, CellTiter-Glo luminescence, 96 h
# Method in brief: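 PEO1, PEO4 and PEO1/OlaR ovarian cancer cells, 600 per well, exposed 96 h at 37C to a dilution series. Viability read by CellTiter-Glo luminescence, normalized to DMSO and empty wells; activity summarized as Z-AUC.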
# [16] = qHTS assay to identify inhibitors of the type 1 interferon - major histocompatibility complex class I in skeletal muscle: Counter screen cell viability and HiBit confirmation (AID 1347412); conditions: iHSKM muscle cells + IFN-b, HiBiT or CellTiter-Glo, 24 h, HiBiT; also: nearly all actives have a fitted effect of over 60% in size; also: potency is read from the fitted curve at half-maximal effect
# Method in brief: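 HLA-B*08:01–HiBiT knock-in immortalized human myoblasts (C25cl48) stimulated with 4.0 ng/ml human IFN-beta and dosed with compound in a 12-point 1:3 titration (top final 46 uM). After 24 hrs at 37 C, HiBiT lytic luminescence or CellTiter Glo ATP read out.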
# [17] = P-glycoprotein substrates identified in KB-3-1 adenocarcinoma cell line, qHTS therapeutic library screen (AID 1346986); also: nearly all actives have a fitted effect of over 60% in size;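 also: potency is read from the fitted curve at half-maximal effect; potency is for cytotoxicity meaning loss of cell viability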
# Method in brief: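 Counter-screen: cherry-picked hits retested in the KB pair and in HEK-293 pcDNA/MDR-19 cells ± tariquidar. Primary screen used 72 h CellTiter-Glo viability in KB-3-1 and KB-8-5-11.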
# [18] = molecular target: Calcium and integrin-binding protein 1 (Homo sapiens) (UniProt Q99828); assay: Primary qHTS for Identification of Calcium Integrin Binding Protein 1 (CIB1) Competitor (AID 1508620);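 also: GST tagged CIB1 binding a fluorescein labelled alphaIIb integrin peptide tracer; top concentration of the series differs between compounds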
# Sequence of Calcium and integrin-binding protein 1 (Homo sapiens) (Q99828 whole entry, looked up): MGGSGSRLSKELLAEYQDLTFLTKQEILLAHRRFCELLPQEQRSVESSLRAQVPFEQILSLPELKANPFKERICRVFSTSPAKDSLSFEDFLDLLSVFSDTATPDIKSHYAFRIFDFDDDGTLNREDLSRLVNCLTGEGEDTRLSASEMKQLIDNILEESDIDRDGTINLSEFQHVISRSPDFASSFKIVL
# Method in brief: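 CIB1-GST (1 uM final) and compound incubated 15 min at room temperature before adding FITC-alphaIIb peptide tracer (100 nM final). Competition for binding read by fluorescence polarization (ex 480, em 540) after another 15 min at room temperature.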
# [19] = Primary qHTS for inhibitors of nuclear receptor binding SET domain protein 2 (NSD2) in an isogenic RCH-ACV NSD2 p.E1099K mutant (9B) (AID 1645876); also: nearly all actives have a fitted effect of over 70% in size; also: potency is read from the fitted curve at half-maximal effect
# [20] = Primary qHTS for inhibitors of nuclear receptor binding SET domain protein 2 (NSD2) in an RCH-ACV wild type WT cells (2C) (AID 1645877); also: nearly all actives have a fitted effect of over 70% in size; also: potency is read from the fitted curve at half-maximal effect
# [21] = molecular target: Catechol O-methyltransferase (Homo sapiens) (UniProt P21964); assay: Confirmatory Screen for Target Class Profiling of Small Molecule Inhibitors of Methyltransferases (AID 1745852); conditions: MTase-Glo luminescence, SAH detection, recombinant enzyme; measured here: COMT max response; stronger effect = lower value
# Sequence of Catechol O-methyltransferase (Homo sapiens) (P21964 whole entry, looked up): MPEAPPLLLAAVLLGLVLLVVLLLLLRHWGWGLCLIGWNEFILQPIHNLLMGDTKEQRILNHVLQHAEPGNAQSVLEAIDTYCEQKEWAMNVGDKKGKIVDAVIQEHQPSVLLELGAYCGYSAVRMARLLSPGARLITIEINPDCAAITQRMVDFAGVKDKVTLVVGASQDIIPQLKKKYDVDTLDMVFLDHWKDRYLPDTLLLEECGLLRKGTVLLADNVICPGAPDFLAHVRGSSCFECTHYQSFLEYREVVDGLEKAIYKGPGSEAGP
# [22] = molecular target: Guanidinoacetate N-methyltransferase (Homo sapiens) (UniProt Q14353); assay: as above; conditions: activity change, negative = inhibition: at 57.3 µM (top of the series) unless noted
# [23] = molecular target: Nicotinamide N-methyltransferase (Homo sapiens) (UniProt P40261); assay: as above; conditions: MTase-Glo luminescence, SAH detection, recombinant enzyme; measured here: NNMT max response; stronger effect = lower value
# Sequence of Nicotinamide N-methyltransferase (Homo sapiens) (P40261 whole entry, looked up): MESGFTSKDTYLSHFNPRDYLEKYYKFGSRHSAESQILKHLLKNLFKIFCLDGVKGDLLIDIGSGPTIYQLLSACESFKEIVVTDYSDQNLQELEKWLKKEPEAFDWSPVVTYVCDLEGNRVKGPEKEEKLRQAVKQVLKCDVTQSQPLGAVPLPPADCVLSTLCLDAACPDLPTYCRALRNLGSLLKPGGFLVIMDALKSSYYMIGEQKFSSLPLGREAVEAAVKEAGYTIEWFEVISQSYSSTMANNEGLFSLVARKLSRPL
# [24] = molecular target: Phenylethanolamine N-methyltransferase (Homo sapiens) (UniProt P11086); assay: as above; conditions: MTase-Glo luminescence, SAH detection, recombinant enzyme; measured here: PNMT max response; stronger effect = lower value
# Sequence of Phenylethanolamine N-methyltransferase (Homo sapiens) (P11086 whole entry, looked up): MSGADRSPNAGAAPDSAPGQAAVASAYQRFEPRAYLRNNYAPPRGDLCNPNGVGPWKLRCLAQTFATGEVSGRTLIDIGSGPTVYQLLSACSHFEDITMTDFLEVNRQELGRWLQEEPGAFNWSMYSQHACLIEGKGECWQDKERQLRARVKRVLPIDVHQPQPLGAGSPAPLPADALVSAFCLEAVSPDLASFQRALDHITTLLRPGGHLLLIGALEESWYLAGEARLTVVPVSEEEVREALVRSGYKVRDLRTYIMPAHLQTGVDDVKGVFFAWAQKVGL
# [25] = molecular target: Glutathione peroxidase 1 (Homo sapiens) (UniProt P07203); assay: Primary qHTS Assay for Inhibitors of Recombinant Selenoprotein Glutathione Peroxidase 1 (GPX1) (AID 1845191); also: nearly all actives have a fitted effect of over 65% in size
# Sequence of Glutathione peroxidase 1 (Homo sapiens) (P07203 whole entry, looked up): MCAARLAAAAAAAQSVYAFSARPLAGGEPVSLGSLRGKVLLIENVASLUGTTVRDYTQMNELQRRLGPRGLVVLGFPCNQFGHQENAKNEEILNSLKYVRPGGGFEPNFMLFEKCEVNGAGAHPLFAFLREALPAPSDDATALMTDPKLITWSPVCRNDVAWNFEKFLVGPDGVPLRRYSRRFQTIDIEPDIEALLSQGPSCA
# Method in brief: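 10 nM GPX1 + cpd, 30 min RT; start w/ 1 mM GSH, 0.5 mM cumene hydroperoxide, 0.5 mM NADPH, 100 nM GR, 0.01% BSA; buffer 50 mM Tris-HCl pH 7.5, 2 mM EDTA, 150 mM NaCl; Fl 340/450, 0 & 15 min.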
compound,measurement,setting,value
O=C(O[C@@H]1Cc2c(O)cc(O)cc2O[C@H]1c1cc(O)c(O)c(O)c1)c1cc(O)c(O)c(O)c1,outcome,[1],inactive
same,outcome,[2],inactive
same,outcome,[3],inactive
same,outcome,[4],inactive
same,outcome,[5],inactive
same,outcome,[6],inactive
same,Potency,[7],12.6 µM (active)
same,outcome,[8],inactive
same,outcome,[9],inactive
same,max response,[10],-4.04% (inactive)
same,outcome,[11],inactive
same,outcome,[12],inactive
same,outcome,[13],inactive
same,outcome,[14],inactive
COCc1c(-c2ccc(NC(=O)Nc3cc(C(F)(F)F)ccc3F)c(F)c2)c2c(N)ncnn2c1CN1CCOCC1,Potency,[15],3.47 µM (active)
same,"activity change, negative = inhibition",[16]; at 45.9 µM (top of the series),-92% (inactive)
Cc1ccc(Nc2ncc3c(n2)N(C)C(=O)N(c2cc(NC(=O)c4cccc(C(F)(F)F)c4)ccc2C)C3)cn1,Potency,[16],0.394 µM (active)
COc1cc(OC)cc(N(CCNC(C)C)c2ccc3ncc(-c4cnn(C)c4)nc3c2)c1,Potency,[16],17.6 µM (active)
CC(C)n1cc(-c2ccc(Oc3ccccc3)cc2)c2c(N)ncnc21,Potency,[17],14.6 µM (active)
same,outcome,[18],inactive
same,Potency,[19],1.64 µM (active)
same,Potency,[20],2.06 µM (active)
same,activity,[21],-15%
same,"activity change, negative = inhibition",[22],-8.59%
same,activity,[23],-34.7%
same,activity,[24],-60.7%
same,Potency,[25],inactive
Cc1ccc(NS(=O)(=O)c2cc3c(cc2F)NC(=O)CC3)cc1Cl,Potency,[17],inactive
same,outcome,[18],inactive
same,Potency,[19],inactive
same,Potency,[25],inactive
CC(=O)[C@H]1CCC2C3CCC4=CC(=O)CC[C@]4(C)C3[C@H](O)C[C@@]21C (stereo not given in full),Potency,[17],inactive
same,Potency,[19],inactive
same,Potency,[20],inactive
same,Potency,[25],inactive
